# From the supplement of paper PMC6953052
# Several values for one entry are separate records, joined by “and”; a condition that tells them apart may be missing. Equal values may be shown once. ± gives the standard deviation of the averaged measurements. The full ranking holds about 1,700 compounds; the median of “fraction of GFP-LC3-positive cells (≥5 vesicles/cell)” is about 0.058, and the highest 2% start at about 0.59. What follows is part of a selection rich in the highest values, with near analogues and random picks from the rest.
# System: CbCln3 +/+ GFP-LC3 cerebellar neuronal cells
# Test: fraction of GFP-LC3-positive cells (≥5 vesicles/cell); higher = more autophagosome accumulation
# In short: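 By pin transfer, ~50 nL of compound in DMSO went in duplicate into 384-well plates holding 2 × 10^3 wild-type or mutant CbCln3 cerebellar cells per well that stably express GFP-LC3, followed by 24 h at 33 °C. The final 30 min included Hoechst 33342 and LysoTracker Red, and then came 3.2% PFA fixation and 10× imaging of three fields per well. Each value gives the fraction of cells above a vesicle threshold, averaged across duplicates, with CellProfiler counting GFP-LC3 vesicles and out-of-focus images left out. The threshold is 5 or more vesicles per cell.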
row,Compound,fraction of GFP-LC3-positive cells
1,COC(=O)/C=C/c1cc(O)ccc1O,0.852
2,COc1ccc(C(=O)c2ccccc2)c(O)c1 [Oxybenzone],0.0797
3,Oc1cc(O)cc(/C=C/c2ccc(O)c(O)c2)c1,0.173
4,Oc1cc(O)cc(/C=C/c2ccc(O)c(O)c2)c1 [Piceatannol],0.357
5,CCCCCCCC/C=C\CCCCCCCCOC[C@H](COP(=O)([O-])OCC[N+](C)(C)C)OC(C)=O,0.0408 ± 0.0017
6,C[n+]1cccc(C(=O)[O-])c1 [Trigonelline],0.042
7,Cn1cnc2c(NCc3ccccc3)nc(NCCO)nc21,0.0719
8,Cn1cnc2c(NCc3ccccc3)nc(NCCO)nc21 [olomoucine],0.058
9,O.O.O=c1c(O)c(-c2ccc(O)c(O)c2)oc2cc(O)cc(O)c12 [Quercetine dihydrate],0.0843
10,CSCC[C@@H](C=O)NC(=O)[C@H](CC(C)C)NC(=O)[C@H](CC(C)C)NC(C)=O,0.0674
11,CC(=O)N[C@@H](CC(C)C)C(=O)N[C@@H](CC(C)C)C(=O)N[C@H](C=O)CCCNC(=N)N [Leupeptin],0.0499
12,CCCC[C@@H](C=O)NC(=O)[C@H](CC(C)C)NC(=O)[C@H](CC(C)C)NC(C)=O,0.926
13,Nc1ccn([C@H]2CC[C@@H](CO)O2)c(=O)n1 [Zalcitabine],0.11
14,O=C1CCc2c(ccc3ccccc23)O1 [Splitomycin],0.0416
15,"O=C1C=CC(=O)c2c1ccc1c2ccc2ccccc21 [Chrysene-1,4-quinone]",0.597
16,CCCCCCCCCCC(=O)O [Undecanoic acid],0.0729
17,CC(=O)Oc1cc(C(C)C)c(OCCN(C)C)cc1C.Cl [Moxisylyte hydrochoride],0.0756
18,CS(=O)(=O)c1ccc([C@@H](O)[C@@H](CO)NC(=O)C(Cl)Cl)cc1 [Thiamphenicol],0.0366
19,COc1ccc(CC(N)C(=O)N[C@H]2[C@@H](O)[C@H](n3cnc4c(N(C)C)ncnc43)O[C@@H]2CO)cc1 (stereo not given in full) [puromycin],0.276
20,N=C(N)N1CCc2ccccc2C1.N=C(N)N1CCc2ccccc2C1.O=S(=O)(O)O [Debrisoquin sulfate],0.0501
21,C/C=C(/C(=C/C)c1ccc(O)cc1)c1ccc(O)cc1 [Dienestrol],0.14
22,"CCCCC/C=C/C/C=C/CCCCCCCCCCC(=O)O [12(Z), 15(Z)-Heneicosadienoic acid]",0.0338
23,NC(CO)(CO)CO.O=C(c1ccccc1)c1ccc2n1CCC2C(=O)O (stereo not given) [Ketorolac tromethamine],0.0452

row,Compound,fraction of GFP-LC3-positive cells
1,CC(C)(C)NCC(O)COc1cccc2c1CC(O)C(O)C2 (stereo not given) [Nadolol],0.0452
2,O=C(O)c1ccccc1Nc1ccccc1,0.0543
3,N#CC(=C(/N)Sc1ccccc1N)/C(C#N)=C(\N)Sc1ccccc1N,0.0648 and 0.109
4,CO[C@H]1/C=C/O[C@@]2(C)Oc3c(C)c(O)c4c(O)c(c(/C=N/N5CCN(C)CC5)c(O)c4c3C2=O)NC(=O)/C(C)=C\C=C\[C@H](C)[C@H](O)[C@@H](C)[C@@H](O)[C@@H](C)[C@H](OC(C)=O)[C@@H]1C [Rifampicin],0.0415
5,C[C@]12CCC(=O)C=C1CC[C@@H]1[C@@H]2C(=O)C[C@@]2(C)[C@H]1CC[C@]2(O)C(=O)CO [Cortisone],0.0551
6,CCCCCCCC/C=C/CCCCCCCCCCC(=O)O [12(Z) Heneicosenoic acid],0.0354
7,CCC1(c2ccccc2)C(=O)NCNC1=O [Primidone],0.0329
8,CC(C)Cn1c(=O)n(C)c(=O)c2[nH]cnc21,0.0399
9,CN1C(C(=O)Nc2ccccn2)=C(O)c2ccccc2S1(=O)=O [piroxicam],0.0598
10,C[C@H](NCCc1ccc(O)cc1)[C@H](O)c1ccc(O)cc1.Cl [Ritodrine hydrochloride],0.0423
11,CO[C@H]1C[C@@H]2CC[C@@H](C)[C@@](O)(O2)C(=O)C(=O)N2CCCC[C@H]2C(=O)O[C@H]([C@H](C)C[C@@H]2CC[C@@H](O)[C@H](OC)C2)CC(=O)[C@H](C)/C=C(\C)[C@@H](O)[C@@H](OC)C(=O)[C@H](C)C[C@H](C)/C=C/C=C/C=C/1C,0.0529
12,N#Cc1c(-c2ccccc2)no[n+]1[O-] [Furoxan],0.597
13,COc1cc(CNC(=O)CCCC/C=C/C(C)C)ccc1O [Capsaicin],0.0783
14,Cc1cccc(Nc2ccncc2S(=O)(=O)NC(=O)NC(C)C)c1 [Torsemide],0.0886
15,CC(/C=C/C(=O)NO)=C\[C@@H](C)C(=O)c1ccc(N(C)C)cc1 [trichostatin-A],0.799
16,CN(C)N=Nc1[nH]cnc1C(N)=O [Dacarbazine],0.0174
17,CC/C=C\C/C=C\C/C=C\C/C=C\C=C\C(O)CCCC(=O)O (racemic),0.07
18,Cc1ccc(S(=O)(=O)N[C@@H](Cc2ccccc2)C(=O)CCl)cc1,0.315
19,CCCCNC(=O)NS(=O)(=O)c1ccc(C)cc1 [Tolbutamide],0.0602
20,CCCCNC(=O)NS(=O)(=O)c1ccc(C)cc1,0.046
21,Cc1ccc(S(=O)(=O)N[C@@H](Cc2ccccc2)C(=O)CCl)cc1 [Tosyl-Phe-CMK (TPCK)],0.744
22,O=C(O)c1ccccc1OP(=O)(O)O [Fosfosal],0.0551
23,O[C@H]1[C@H]2c3cc4c(cc3CN3CCC(=C[C@@H]1O)[C@H]23)OCO4 [Lycorine],0.424

row,Compound,fraction of GFP-LC3-positive cells
1,CC(=O)CC(c1ccc([N+](=O)[O-])cc1)c1c(O)c2ccccc2oc1=O (stereo not given) [Acenocoumarol],0.0753
2,CCCCC/C=C\C/C=C\C/C=C\C=C\C1CCCC(=O)O1 (racemic) [(±)5-HETE Lactone],0.0775
3,CCCCNc1ccc(C(=O)OCCOCCOCCOCCOCCOCCOCCOCCOCCOC)cc1 [Benzonatate],0.0604
4,CCCCCCCCCCCCCCCCOCC(CO)OC(C)=O (stereo not given) [1-Hexadecyl-2-O-acetyl-glycerol],0.076
5,CCCCCCCCCCCCCCCCOCC(CO)OC(C)=O (stereo not given),0.0373
6,CCN(CC)CCNC(=O)COc1ccc(OC)cc1.Cl [Mefexamide hydrochloride],0.0712
7,CC1=C(/C=C/C(C)=C/C=C/C(C)=C/C(=O)O)C(C)(C)CCC1,0.0875
8,"CC1=C(/C=C/C(C)=C/C=C/C(C)=C/C(=O)O)C(C)(C)CCC1 [Retinoic acid, all trans]",0.0413
9,O=C(CCCCC(=O)Nc1c(I)cc(I)c(C(=O)O)c1I)Nc1c(I)cc(I)c(C(=O)O)c1I [Iodipamide],0.064
10,CCCCC[C@H](O)/C=C/[C@H]1C(=O)C[C@H](O)[C@@H]1C/C=C\CCCC(=O)O [Prostaglandin D2],0.0347
11,CCCCC[C@H](O)/C=C/[C@H]1C(=O)C[C@H](O)[C@@H]1C/C=C\CCCC(=O)O,0.0396
12,Cc1ccc2c(c1)C(=O)C1(O)CCN(c3ccccc3)C1=N2 (stereo not given) [Blebbistatin],0.0372
13,CC(=O)S[C@@H]1CC2=CC(=O)CC[C@]2(C)[C@H]2CC[C@@]3(C)[C@@H](CC[C@@]34CCC(=O)O4)[C@H]12 [Spironolactone],0.0439
14,CCCCCCCC/C=C\C/C=C\C/C=C\CCCC(=O)O,0.0292
15,CCCCCCCC/C=C\C/C=C\C/C=C\CCCC(=O)O [Mead acid (20:3 n-9)],0.0545
16,N/C(=N\C(=O)c1nc(Cl)c(N)nc1N)NCc1ccccc1,0.0546
17,Cl.N/C(=N\C(=O)c1nc(Cl)c(N)nc1N)NCc1ccccc1 [Benzamil hydrochloride],0.0345
18,N/C(=N\C(=O)c1nc(Cl)c(N)nc1N)NCc1ccc(Cl)cc1Cl,0.6
19,CC(N/C(=N\C#N)Nc1ccncc1)C(C)(C)C (stereo not given) [Pinacidil],0.0274
20,CCN(CC)CCCCCCCCOC(=O)c1cc(OC)c(OC)c(OC)c1,0.0457
21,CN1CCC(=C2c3ccccc3Sc3ccccc32)CC1.O=C(O)/C=C\C(=O)O [Pimethixene maleate],0.0718
22,c1ccc(CN(CCN(Cc2ccccn2)Cc2ccccn2)Cc2ccccn2)nc1,0.755
23,CN(C)CCN(Cc1ccc(Cl)cc1)c1ccccn1.Cl [Chloropyramine hydrochloride],0.056

row,Compound,fraction of GFP-LC3-positive cells
1,CNCCc1ccccn1.CS(=O)(=O)O.CS(=O)(=O)O [Betahistine mesylate],0.0666
2,CC(C)(Sc1cc(C(C)(C)C)c(O)c(C(C)(C)C)c1)Sc1cc(C(C)(C)C)c(O)c(C(C)(C)C)c1 [Probucol],0.0472
3,COc1cc2ccc(=O)oc2cc1O [Scopoletin],0.0458
4,CCOC(=O)Oc1c(OC)cc(C(=O)O[C@@H]2C[C@@H]3CN4CCc5c([nH]c6cc(OC)ccc56)[C@H]4C[C@@H]3[C@H](C(=O)OC)[C@H]2OC)cc1OC [Syrosingopine],0.251
5,CCn1cc(C(=O)O)c(=O)c2cc(F)c(N3CCNCC3)nc21 [Enoxacin],0.045
6,Cc1cc2ncc(-c3ccccc3)nc2cc1C,0.0688
7,O=C(O)CNC(=O)C(CS)Cc1ccccc1 (stereo not given),0.0651
8,O=C(O)CNC(=O)C(CS)Cc1ccccc1 (stereo not given) [Thiorphan],0.0564
9,COc1cccc2c1C(=O)c1c(O)c3c(c(O)c1C2=O)C[C@@](O)(C(C)=O)C[C@@H]3O[C@H]1C[C@H](N)[C@H](O)[C@H](C)O1.Cl [Daunorubicin hydrochloride],0.568
10,COc1cccc2c1C(=O)c1c(O)c3c(c(O)c1C2=O)C[C@@](O)(C(=O)CO)C[C@@H]3O[C@H]1C[C@H](N)[C@H](O)[C@H](C)O1.Cl [Doxorubicin hydrochloride],0.482
11,COc1cccc2c1C(=O)c1c(O)c3c(c(O)c1C2=O)C[C@@](O)(C(=O)CO)C[C@@H]3O[C@H]1C[C@H](N)[C@H](O)[C@H](C)O1.Cl [doxorubicin],0.608
12,CC[N+](CC)(CC)CC(=O)Nc1c(C)cccc1C.[Br-],0.0348
13,CC(C)N1CCN(c2ccc(OC[C@H]3CO[C@](Cn4cncn4)(c4ccc(Cl)cc4Cl)O3)cc2)CC1 [Terconazole],0.0686
14,O=C(O)c1ccc2nc(-c3ccccc3)c(-c3ccccc3)nc2c1,0.0605
15,c1ccc2c(Cc3c[nH]c4ccccc34)c[nH]c2c1 [Diindolylmethane],0.0761
16,c1ccc2c(Cc3c[nH]c4ccccc34)c[nH]c2c1,0.0651
17,Nc1nc(=O)c2c([nH]1)NCC(CNc1ccc(C(=O)N[C@@H](CCC(=O)[O-])C(=O)[O-])cc1)N2C=O.[Ca+2] (stereo not given in full) [Folinic acid calcium salt],0.0553
18,CC[C@H]1[C@@H]2C=C[C@@H]3[C@H]4C/C=C\C(=O)NCCC[C@@H]5NC(=O)C(=C5O)C(=O)CC[C@@H]4C[C@@H]3[C@H]2C[C@H]1C [Ikarugamyin],0.69
19,CC1=C(C(=O)O)N2C(=O)[C@@H](NC(=O)[C@H](N)c3ccccc3)[C@H]2SC1.O [Cephalexin monohydrate],0.0422
20,OC[C@H]1NC[C@H](O)[C@@H](O)[C@@H]1O [deoxynorjrimycin(1)],0.0354
21,O=C(O)c1cc(-c2ccc(F)cc2F)ccc1O [Diflunisal],0.0501
